This is an account of results in PubChem BioAssay (NCI).

This is part of a sample that, as a whole, favours compounds with a hit. Of some 83,000 tested, about 20% had one in any assay.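 Compound tested at a single concentration for 48 hours in 96-well plates; a percent growth value below 10 was scored as active.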 Values without a mark were called inactive. Activity calls are given as the source filed them.

Among the test systems are HCT-15 colon; HT29 colon; SNB-75 CNS; SNB-19 CNS; U251 CNS; PC-3 prostate; SK-MEL-5 melanoma; UACC-62 melanoma; LOX IMVI melanoma; SK-MEL-28 melanoma.
Holding throughout (experiment): NCI-60 one-dose screen, 48 h (100 = growth as untreated, 0 = no growth, -100 = all killed)
Settings in all cases: 10 µM unless noted

In the case of `CC(=O)Nc1ccc(NC(=O)Nc2cccc(-c3nc(-c4ccc(NC(=O)c5cccnc5)cc4Cl)no3)c2)cc1C(F)(F)F`, the growth with HCT-15 colon was 25.7%; with HT29 colon, -41% (active); in the assay with SNB-75 CNS, -64.1% (active); in the assay with SNB-19 CNS, -12.2% (active); with U251 CNS, -56.1% (active); in the assay on PC-3 prostate, -61.4% (active). The growth with SK-MEL-5 melanoma was -88.2% (active); in the assay with UACC-62 melanoma, -81.6% (active); in the assay on LOX IMVI melanoma it was -91.9% (active); with SK-MEL-28 melanoma, -81.8% (active).
In the case of `Cn1c(SC(C(=O)Nc2ccc(F)cc2)c2ccccc2)nc2ccccc2c1=O` (stereo not given), the growth in the assay on HCT-15 colon was 102%; in the assay with HT29 colon, 107%; in the assay on SNB-75 CNS, 91.3%; in the assay with SNB-19 CNS, 98.9%; with U251 CNS, 103%; with PC-3 prostate, 95.8%. The growth with SK-MEL-5 melanoma is 104%; in the assay on UACC-62 melanoma, 95.2%; with LOX IMVI melanoma, 102%; in the assay with SK-MEL-28 melanoma it was 114%.
`CCCCCc1ccc(S(=O)(=O)N(C(C)=O)c2cccc(-c3csc(N(CCN4CCN(C)CC4)C(C)=O)n3)c2)cc1`: the growth in the assay on HCT-15 colon was -13.6% (active); in the assay on HT29 colon it was -41.4% (active); in the assay with SNB-75 CNS, 64%; with SNB-19 CNS, 60.6%; with U251 CNS, -10.8% (active); in the assay with PC-3 prostate, 62.5%. The growth in the assay on SK-MEL-5 melanoma is -97.7% (active); in the assay on UACC-62 melanoma, -71.4% (active); with LOX IMVI melanoma it was -92.1% (active); with SK-MEL-28 melanoma, -85.8% (active).
For `O=C1/C(=C/c2ccc([N+](=O)[O-])cc2)SC(=Nc2ccccc2)N1Nc1ccccc1`, the growth in the assay on HCT-15 colon is 39.3%; with HT29 colon, 42.3%; in the assay with SNB-75 CNS, 73.2%; in the assay with SNB-19 CNS it was 60.2%; in the assay with U251 CNS, 44.4%; in the assay on PC-3 prostate, 62.1%. Also, the growth with SK-MEL-5 melanoma is 92%; with UACC-62 melanoma it was 55.8%; with LOX IMVI melanoma, 19.3%; in the assay on SK-MEL-28 melanoma it was 83%.
For the molecule `O=C(COc1cccc2cccnc12)Nc1ccc(C(=O)/C=C/c2ccc(Cl)cc2)cc1`, the growth in the assay with HCT-15 colon was 70%; with HT29 colon, 86.5%; in the assay on SNB-75 CNS, 96%; with SNB-19 CNS, 87.2%; in the assay with U251 CNS, 92.2%; with PC-3 prostate it was 89.2%. Besides, the growth is 83.7% in the assay on SK-MEL-5 melanoma, 72.6% in the assay with UACC-62 melanoma, 47.5% in the assay on LOX IMVI melanoma and 101% in the assay with SK-MEL-28 melanoma.
For the molecule `CC(C)=CCc1c(O)c(CC=C(C)C)c2c(c1O)C(=O)C1=C[C@@H]3C[C@H]4C(C)(C)O[C@@](C/C=C(\C)C(=O)O)(C3=O)[C@@]14O2`, the growth in the assay on HCT-15 colon is -30% (active); with HT29 colon it was -11.1% (active); with SNB-75 CNS, 33.7%; in the assay with SNB-19 CNS, 41.6%; in the assay on U251 CNS it was -71.9% (active); in the assay with PC-3 prostate it was 11.3%. Further, the growth in the assay on SK-MEL-5 melanoma was -94.9% (active); with UACC-62 melanoma, -22.3% (active); in the assay on LOX IMVI melanoma, -97% (active); with SK-MEL-28 melanoma, -11.2% (active).
`CC(=O)Nc1nc2c(s1)C1=CC[C@H]3[C@@H]4CC[C@H](C(C)=O)[C@@]4(C)CC[C@@H]3[C@@]1(C)CC2`: the growth with HCT-15 colon is 26.4%; in the assay with HT29 colon, 27.7%; in the assay on SNB-75 CNS, 47.8%; in the assay with SNB-19 CNS it was 69%; with U251 CNS, 44.4%; in the assay on PC-3 prostate, 43%. In addition, the growth in the assay with SK-MEL-5 melanoma was 93.6%; in the assay on UACC-62 melanoma it was 73.7%; in the assay on LOX IMVI melanoma, 59.6%; in the assay with SK-MEL-28 melanoma, 49%.
Turning to `Cc1nn(-c2ccccc2)c2nc(CCl)[nH]c(=O)c12`, the growth in the assay on HCT-15 colon was 90.6%; in the assay on HT29 colon it was 106%; in the assay with SNB-75 CNS, 93.9%; with SNB-19 CNS, 89.4%; with U251 CNS it was 101%; in the assay with PC-3 prostate, 102%. Moreover, the growth in the assay with SK-MEL-5 melanoma is 98.7%; in the assay with UACC-62 melanoma, 96.2%; in the assay with LOX IMVI melanoma, 2.09% (active); in the assay with SK-MEL-28 melanoma it was 110%.
Take `O=C1C[C@@H](c2ccccc2)Oc2c(Cc3ccccc3O)c(O)c(Cc3cc(Cc4cc(Cc5ccccc5O)ccc4O)ccc3O)c(O)c21`: the growth is 104% with HCT-15 colon; 128% in the assay on HT29 colon; 72.7% in the assay with SNB-75 CNS; 99.7% in the assay with SNB-19 CNS; 93.7% in the assay on U251 CNS; 89.1% with PC-3 prostate. The growth in the assay with SK-MEL-5 melanoma is 98.6%; with UACC-62 melanoma, 72.7%; in the assay with LOX IMVI melanoma, 87.2%; with SK-MEL-28 melanoma, 114%.
In the case of `COc1cc(NC2=C(Cl)C(=O)c3nc(C)ccc3C2=O)cc(OC)c1`, the growth is -66.2% (active) in the assay with HCT-15 colon; 24.9% in the assay with HT29 colon; -4.09% (active) in the assay with SNB-75 CNS; 30.4% in the assay on SNB-19 CNS; 36.8% in the assay on U251 CNS; 28% in the assay on PC-3 prostate. Besides, the growth in the assay on SK-MEL-5 melanoma was -74.9% (active); in the assay on UACC-62 melanoma it was -43.6% (active); with LOX IMVI melanoma, -82.6% (active); in the assay on SK-MEL-28 melanoma, -73.1% (active).
With `CN(c1ccc(Cl)cc1)S(=O)(=O)c1ccc(-c2cnc(C3CC3)o2)cc1`, the growth with HCT-15 colon was 15.6%; in the assay on HT29 colon, 15%; in the assay on SNB-75 CNS it was 43%; with SNB-19 CNS, 44.4%; in the assay on U251 CNS, 32.3%; in the assay with PC-3 prostate, 22.3%. In addition, the growth is 10.2% in the assay on SK-MEL-5 melanoma, 37.3% in the assay on UACC-62 melanoma, 12.9% with LOX IMVI melanoma and 65.2% in the assay on SK-MEL-28 melanoma.
Take `COc1ccc(NS(=O)(=O)c2ccc(-c3cnc(C4CC4)o3)cc2)cc1Cl`: the growth is 29.3% in the assay on HCT-15 colon; 10.6% with HT29 colon; -2.75% (active) in the assay on SNB-75 CNS; 43.8% in the assay on SNB-19 CNS; 36% in the assay on U251 CNS; 25.2% in the assay with PC-3 prostate. Besides, the growth in the assay with SK-MEL-5 melanoma is 18.1%; in the assay with UACC-62 melanoma it was 34.1%; with LOX IMVI melanoma, 39.5%; with SK-MEL-28 melanoma, 66.9%.
`CCOC(=O)c1c(NC(=O)c2ccc(C(C)(C)C)cc2)sc2cc(OCCN3CCCCC3)ccc12`: the growth with HCT-15 colon was 22.3%; with HT29 colon, 24.3%; in the assay on SNB-75 CNS it was 94.7%; with SNB-19 CNS, 55.6%; in the assay with U251 CNS it was 45.3%; with PC-3 prostate, 76.2%. The growth in the assay on SK-MEL-5 melanoma is 96.9%; in the assay with UACC-62 melanoma, 102%; in the assay on LOX IMVI melanoma, -74.4% (active); in the assay with SK-MEL-28 melanoma it was 104%.
